Compound activity as filed in PubChem BioAssay.
USP30 inh = inhibitors of human USP30 deubiquitinase; Q70CQ3; purified USP30, Ub-rhodamine cleavage fluorescence; inhibition, % at 25 µM; actives 5.3% (n = 47,000); AID 1645860
Target sequence (Q70CQ3 whole entry, looked up): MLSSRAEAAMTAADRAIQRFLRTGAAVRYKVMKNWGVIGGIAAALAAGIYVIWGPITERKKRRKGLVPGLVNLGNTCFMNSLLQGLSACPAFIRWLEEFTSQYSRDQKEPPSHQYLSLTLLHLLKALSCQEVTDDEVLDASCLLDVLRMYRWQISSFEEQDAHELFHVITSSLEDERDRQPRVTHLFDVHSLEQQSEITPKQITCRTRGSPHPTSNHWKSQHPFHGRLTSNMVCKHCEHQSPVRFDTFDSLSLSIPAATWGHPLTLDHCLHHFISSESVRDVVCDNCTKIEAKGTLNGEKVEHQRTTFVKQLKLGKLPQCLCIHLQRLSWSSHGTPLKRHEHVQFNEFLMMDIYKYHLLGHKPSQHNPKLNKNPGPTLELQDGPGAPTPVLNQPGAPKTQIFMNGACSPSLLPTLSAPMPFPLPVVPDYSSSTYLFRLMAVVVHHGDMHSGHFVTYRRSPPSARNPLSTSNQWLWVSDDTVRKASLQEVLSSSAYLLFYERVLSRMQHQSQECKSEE
USP28 block = human USP28 deubiquitinase inhibition | Q96RU2 | purified USP28, Ub-rhodamine cleavage fluorescence, 30 min | inhibition, % at 25 µM | actives 3% (n = 47,000)
USP17 inh = blocks human USP17 ubiquitin-rhodamine cleavage; A8MUK1; purified USP17, Ub-rhodamine cleavage fluorescence, 3 h; inhibition, % at 50 µM; actives 6.5% (n = 47,000)
* = called active by the depositor. The list is not random: actives were taken first. Their share in the collection is about 11%. Cut-off read from the data, not from the text of the source: active = inhibition above about 30%; inactive = the rest.

Results for COc1c(O)cc2cc(C)oc(=O)c2c1O ?
USP30 inh: 36*; USP28 block: 8; USP17 inh: 7

Results for COCCN1C(=O)c2ccccc2C(C(=O)Nc2ccc3c(c2)OCO3)C12CCCC2 (centres undefined) ?
USP30 inh: 9; USP28 block: 23; USP17 inh: 45*

How did COCCn1c(=O)[nH]c2cc(C(=O)Nc3cc(OC)c(OC)c(OC)c3)ccc2c1=O do in these assays?
USP30 inh: 10; USP28 block: 13; USP17 inh: 3

What do the screens show for `O=C(c1ccco1)N1CCCC(c2cc(-c3ccc(F)cc3)n[nH]2)C1` (centres undefined)?
USP30 inh: -1; USP28 block: 3; USP17 inh: -5

Results for Cc1ccc(S(=O)(=O)c2cnc(SCC(=O)Nc3ccc(Cl)cc3)nc2N)cc1C ?
USP30 inh: 39*; USP28 block: 48*; USP17 inh: 80*

Results for N#Cc1ccc(COC(=O)c2ccc3ccccc3n2)cc1 ?
USP30 inh: -29; USP28 block: 64*; USP17 inh: -14

How did O=C(NC1CCN(Cc2ccccc2)CC1)c1ccc(Cn2c(=O)[nH]c3ccccc3c2=O)cc1 do in these assays?
USP30 inh: 0; USP28 block: 0; USP17 inh: -6

What do the screens show for `COc1ccc(CCNC(=O)Cn2c(=O)c3sccc3n(Cc3ccccc3C#N)c2=O)cc1OC`?
USP30 inh: 24; USP28 block: 12; USP17 inh: 12

What do the screens show for `Nc1ncnc(SCc2ccc(Cl)cc2)n1`?
USP30 inh: 23; USP28 block: 4; USP17 inh: 54*

How did CNc1ncc(C(=O)c2ccc(Br)cc2)s1 do in these assays?
USP30 inh: 39*; USP28 block: 3; USP17 inh: 47*

Results for CC(=O)N1Cc2cc(C)ccc2OC2(CCCN(Cc3ccncc3)C2)C1 (centres undefined) ?
USP30 inh: -12; USP28 block: 2; USP17 inh: 1

What do the screens show for `COc1ccc(-c2nc(CNC(=O)COc3ccc(C)cc3)cs2)cc1`?
USP30 inh: 12; USP28 block: 7; USP17 inh: 57*

What do the screens show for `COc1ccc(C(=O)NCCS(=O)(=O)N2CCN(c3ccccc3)CC2)c(OC)c1`?
USP30 inh: -4; USP28 block: -6; USP17 inh: -15

Results for CC1CCCN(CCCNC(=O)c2ccc(N3CCc4ccccc43)s2)C1 (centres undefined) ?
USP30 inh: 24; USP28 block: 58*; USP17 inh: 3

Results for Cc1cccc2c(C(=O)NC3CC3)cc(N(C)C)nc12 ?
USP30 inh: -33; USP28 block: 14; USP17 inh: -5

How did C=C1CCC[C@]2(C)C[C@H]3OC(=O)C(CNCCc4ccc(OC)c(OC)c4)[C@H]3CC12 (some centres undefined) do in these assays?
USP30 inh: 46*; USP28 block: 7; USP17 inh: -11

How did COc1ccc(OCc2nnnn2C2CCN(Cc3cccc4cccnc34)CC2)cc1 do in these assays?
USP30 inh: -31; USP28 block: -13; USP17 inh: -3

How did C1CN(c2nnn(CC3CC3)n2)CCO1 do in these assays?
USP30 inh: -4; USP28 block: -11; USP17 inh: -3

What do the screens show for `COc1ccc(NC(=O)COc2cc(C)nc(-c3ccc(C)cc3)n2)c(OC)c1`?
USP30 inh: 58*; USP28 block: 12; USP17 inh: 63*

Results for Cc1cccc(NC(=O)CC2N=C(N3CCN(c4ccccc4)CC3)NC2=O)c1 (centres undefined) ?
USP30 inh: -20; USP28 block: 7; USP17 inh: 26

What do the screens show for `COc1ccc(CC(=O)Nc2ccc(C)c(S(=O)(=O)Nc3ccccc3OC)c2)cc1`?
USP30 inh: 4; USP28 block: 0; USP17 inh: 1

Results for O=C(O)c1ccc(-c2cnn(-c3ccccc3)c2)nc1 ?
USP30 inh: -73; USP28 block: -8; USP17 inh: -26

Results for O=C1CCCN1CCCNc1nc(CN2CCCCC2)nc2sc3c(c12)CCC3 ?
USP30 inh: -68; USP28 block: -33; USP17 inh: -18

What do the screens show for `CC(C)(C)C(=O)N1CCCC1c1nc2ccccc2s1` (centres undefined)?
USP30 inh: 21; USP28 block: 13; USP17 inh: 14

Results for COc1ccc(NC(=O)CCOc2ccccc2C)cc1S(=O)(=O)Nc1cc(C)ccc1Br ?
USP30 inh: 35*; USP28 block: 25; USP17 inh: 6

What do the screens show for `N#Cc1ccc(NC(=O)Nc2ccc(OCc3ccccc3)cc2)cc1`?
USP30 inh: 17; USP28 block: 10; USP17 inh: 34*

How did COc1ccc(C2NC(=O)NC(C)=C2C(=O)OCC2CCCCC2)cc1OC (centres undefined) do in these assays?
USP30 inh: 4; USP28 block: -6; USP17 inh: -14

Results for Cc1nn(-c2ccccc2)c2c1nc(CCC(=O)NCc1ccccc1F)c(=O)n2C ?
USP30 inh: 43*; USP28 block: 14; USP17 inh: 13

How did CCC(=O)N1c2ccc(S(=O)(=O)N3CCOCC3)cc2CC1C (centres undefined) do in these assays?
USP30 inh: -5; USP28 block: 1; USP17 inh: -4

How did COc1ccc(CC(=O)Nc2ccccc2-c2nc3ccccc3[nH]2)cc1OC do in these assays?
USP30 inh: 50*; USP28 block: 21; USP17 inh: 76*

What do the screens show for `O=C(c1ccc2n[nH]nc2c1)N1CCC(c2ccnc3ccnn23)CC1`?
USP30 inh: 17; USP28 block: 5; USP17 inh: 2

Results for CC(C)NC(=O)c1cc(-c2cnc(N3CCCC3)nc2)cn1CC1CC1 ?
USP30 inh: -27; USP28 block: -4; USP17 inh: -7

What do the screens show for `COc1ccc2[nH]c3c(c2c1)CCN1C(=O)N(c2ccccc2C(=O)NCCc2ccccc2)C(=O)[C@]31C`?
USP30 inh: -21; USP28 block: -12; USP17 inh: 11

How did Cc1ccc2nc(N3CCN(C4CCCCC4)CC3)c3nncn3c2c1 do in these assays?
USP30 inh: -209; USP28 block: -71; USP17 inh: -70

What do the screens show for `Cc1ccc(NC(=O)CCc2nc3c(C)nn(-c4ccccc4)c3n(C)c2=O)cc1C`?
USP30 inh: 7; USP28 block: 5; USP17 inh: 27

What do the screens show for `Cc1noc(C)c1CC(=O)Nc1cccn2ncnc12`?
USP30 inh: 0; USP28 block: -4; USP17 inh: -6

Results for Cc1cc(-c2cnc(NCCCN3CCOCC3)nc2-c2ccco2)on1 ?
USP30 inh: -66; USP28 block: -16; USP17 inh: -10

What do the screens show for `Cc1cc(C)n(-c2ccc(C(=O)Nc3cccc(S(=O)(=O)N4CCCC4)c3)cc2)n1`?
USP30 inh: 74*; USP28 block: 69*; USP17 inh: 29

Results for COc1ccc(-c2nc3c(c(=O)c4ccccc4n3C)c(=O)n2CC(C)C)cc1 ?
USP30 inh: 28; USP28 block: 12; USP17 inh: 34*

How did CC(=O)N1CCCC[C@H]2[C@@H]1[C@H](c1ccccc1)CN2C(=O)c1ccno1 do in these assays?
USP30 inh: 5; USP28 block: 0; USP17 inh: -8

How did CN1CCN(c2ccc(-c3nc(-c4ccc(F)cc4)no3)nn2)CC1 do in these assays?
USP30 inh: 11; USP28 block: 1; USP17 inh: 6
